# Screens deposited in PubChem BioAssay by National Center for Advancing Translational Sciences (NCATS).
# RORg inh – inhibitors of mouse ROR gamma transcriptional activity; P51450; Drosophila S2 Gal4-RORgamma UAS-luciferase reporter, 20 h; Potency, µM (highest dose often 53.6 µM), usual class: inhibitors; 5.4% of 310,000 active; AID 2551; also: nearly all actives have a fitted effect of over 60% in size
#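 In this cell-based reporter format, copper sulfate (700 uM final) drives Gal4–ROR gamma fusion expression from a metallothionein promoter in Drosophila Schneider cells; compounds preincubated 1 hr, reporter read after 20 hr at ambient temperature.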
# ELG1 DNA repair – inhibitors of ELG1-dependent DNA repair in HEK293T cells | 2.3% of 330,000 active | AID 504467 | Potency, µM (top dose mostly 46.1 µM), most hits filed as inhibitors | HEK293T ELG1-luciferase reporter, luminescence, 16 h; DNA damage induced by 5-fluorouridine; also: nearly all actives have a fitted effect of over 55% in size
#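 In this reporter screen, reduction of luminescence relative to DMSO vehicle indicated activity. Compounds and 5-fluorouridine were added together to 2,000 cells per well, incubated for 16 hr at 37 °C, then developed with ONE-Glo.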
# ALOX12 inh – inhibitors of human 12S-lipoxygenase ALOX12 | P18054 | purified 12hLO, xylenol orange hydroperoxide absorbance | Potency, µM (doses to about 108 µM), hits mostly inhibitors | 1.1% of 580,000 active
#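 Purified human 12hLO at 150 nM in 25 mM Hepes, 0.01% Triton X-100, pH 7.0, preincubated 15 min at room temperature with compound. Reaction started with 40 uM arachidonic acid, 30 min at room temperature. Hydroperoxide measured by Fe-xylenol orange, 573/405 nm absorbance ratio.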
# TDP1 cell noCPT – qHTS for Inhibitors of human tyrosyl-DNA phosphodiesterase 1 (TDP1): qHTS in cells in absence of CPT. DT40 Tdp1-/- hTDP1 cells, no CPT, ATP luminescence, 48 h. 15% of 420,000 active. Potency, µM (top dose mostly 46.2 µM), hits mostly inhibitors; also: nearly all actives have a fitted effect of over 55% in size
#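 Camptothecin absent (DMSO only). Human TDP1-complemented DT40 knockout cells, 400 cells/well, 37 °C for minimum 48 hr; ATP measured via CellTiter-Glo, 30 min dark incubation, luminescence.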
# TDP1 cell CPT – DT40-hTDP1 cell growth loss with CPT; Potency, µM (doses to about 46.2 µM), usual class: inhibitors; 12% of 420,000 active; chicken DT40 Tdp1-/-;hTDP1 cells + 20 nM CPT, ATP luminescence, 48 h; AID 686979; also: nearly all actives have a fitted effect of over 55% in size
#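 Chicken DT40 Tdp1-/- cells stably complemented with human TDP1 were seeded at 400 cells/well in medium containing 20 nM camptothecin, exposed to pin-transferred compounds, and grown at 37 °C for at least 48 hr. Viability was read as ATP luminescence.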
# VP16 counter – counter-screen for ROR gamma inhibitors: Gal4-VP16 reporter. Drosophila S2 Gal4-VP16 UAS-luciferase, luminescence, 20 h. Potency, µM (doses to about 53.6 µM), usual class: inhibitors. 3.5% of 310,000 active. AID 2546;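 also: Gal4-VP16 expression switched on by copper sulfate through the metallothionein promoter; nearly all actives have a fitted effect of over 50% in size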
# A number is an active result; 0 = inactive; ? = inconclusive; - = no result given; [ ] = remark or other dose. Hits are enriched below; roughly 15% of the tested compounds scored in any of these assays. Calls follow the shape of the dose curve; as a rule, active = well fitted curve in the direction sought with a large enough effect; inconclusive = small, poorly fitted or top-dose-only effect, or another doubt; inactive = no such curve, though single readings can be large; an effect the other way counts as inactive or inconclusive.
SMILES,RORg inh,ELG1 DNA repair,ALOX12 inh,TDP1 cell noCPT,TDP1 cell CPT,VP16 counter
Cc1ccc(CNC(=O)c2cnn3c(C)c(Cc4c(F)cccc4Cl)c(C)nc23)cc1,-,-,0,?,15µM,-
CCOC(=O)c1sc(CC(=O)Nc2ccccc2C)nc1C,-,-,8.91µM,-,-,-
O=C(COc1ncnc2ccccc12)Nc1ccc(F)cc1,-,-,0,-,-,-
O=C(Nc1cccnc1)C1CCCN(S(=O)(=O)c2ccccc2)C1 (centres undefined),0,?,0,0,0,0
CCOc1ccc(C2C(=O)N(C3CCCCCC3)CC(=O)N2Cc2ccc(C)cc2)cc1OC (centres undefined),-,-,0,23µM,23µM,-
CCc1ccc2oc(=O)cc(CN3CCN(CC(=O)N(C)C4CCCCC4)CC3)c2c1,-,-,0,-,-,-
COc1ccc(CNc2cc(C)nc3ccc(OC)cc23)cc1,0,0,?,21µM,?,0
CCCCCc1cc(=O)oc2c(C(CCN(CC)CC)c3cc(OC)c(OC)c(OC)c3)c(OC)cc(OC)c12 (centres undefined),?,0,?,18µM,?,?
COCC(=O)NC[C@H]1CCN(Cc2ccc(C)s2)C[C@H]1N(C)C,-,-,0,-,-,-
CSc1cccc(NC(=S)NCCSc2ccc(Cl)cc2)c1,-,-,35µM,-,-,-
CN1CCCCCCN(C(=O)COc2ccccc2)[C@H]2CCC[C@H]2C1=O,-,-,0,-,-,-
NNc1nnc(-c2ccccc2)c(-c2ccccc2)n1,11µM,?,0,16µM,13µM,?
CC(=O)OCC#CCSc1nc2ccccc2n1C,12.6µM,0,0,0,0,?
CC(C)OC(=O)CN1C(=O)C(C)(C)Oc2ccc(C(=O)NC(C)(C)C)cc21,0,?,0,0,0,0
COC(=O)c1c(C(=O)OC)c(-c2ccc(C)cc2)n2c1CS(=O)(=O)C2,0,0,0,?,0,0
CC(C)CN(CCCNC(=O)CN1C(=O)CSc2ccc(S(=O)(=O)N3CCOCC3)cc21)CC(C)C,0,0,0,0,0,0
COc1cccc(C(C)(O)c2nc(-c3ccc(S(C)(=O)=O)cc3)cs2)c1 (centres undefined),-,-,0,18µM,?,-
Cc1ccn2c(NC3CCCC3)c(-c3ccccn3)nc2c1,3.55µM,0,0,6.51µM,18.4µM,0[10 µM]
Cc1nnc(N2CC[C@H](N3CCOCC3)[C@H](CCC(=O)O)C2)c2ccccc12,-,-,0,-,-,-
CN(C)c1ccc(CN2CC(Oc3ccc(F)c(F)c3)C2)cc1,-,-,0[6.33 µM],-,-,-
COc1ccccc1NC(=O)CN(c1ccc([N+](=O)[O-])cc1)S(=O)(=O)c1ccccc1,0,0,0,0,0,0
Cc1nn(CCc2n[nH]c(=S)n2C2CCCCC2)c(C)c1Br,5.6µM,0,22µM,0,0,?
FC(F)(F)c1cnc(-c2cnc(-c3ccncc3)nc2)c(Cl)c1,0,?,0,0,0,0
S=C(NCCN1CCOCC1)N/N=C/c1ccccc1,13µM,0,0,0,0,?
O=C(CNC(c1ccccc1)c1ccccc1)Nc1c(F)cccc1F,0,0,0,16µM,?,0
SMILES,RORg inh,ELG1 DNA repair,ALOX12 inh,TDP1 cell noCPT,TDP1 cell CPT,VP16 counter
O=C(NC1CCCCCCC1)c1ccccc1C(F)(F)F,-,-,0,-,-,-
COc1ccc(C(C)(C)C)cc1NC(=O)c1cc(S(=O)(=O)N(C)C)ccc1N1CCCC1,0,?,0,?,21µM,0
COc1ccc(NC(C)C(=O)Nc2cc(C(F)(F)F)ccc2N2CCOCC2)c(OC)c1 (centres undefined),0,0,0,23.1µM,?,0
COc1ccc(NC(=O)c2sc3nc(C)c(C(=O)Nc4ccc(C)cc4C)c(-c4cccs4)c3c2N)cc1,-,-,0,0,0,-
COc1ccc(-n2c(C(C)n3nc(C)c([N+](=O)[O-])c3C)n[nH]c2=S)cc1 (centres undefined),0,?,?,0,0,0
Cc1oc2cc(OCC(=O)NCC(O)CO)ccc2c(=O)c1Oc1ccccc1 (centres undefined),-,-,0,-,-,-
Cc1cccc(OCCOC(=O)c2cc(C)nc3ccccc23)c1,-,-,0,-,-,-
